Source: PubChem (Broad Institute)
PglD inh = C. jejuni PglD acetyltransferase inhibitors, primary screen, biochemical, DTNB colorimetric, single point | AID 602405, 2012 | 360,000 compounds, 0.098% hits | purified PglD enzyme, DTNB colorimetric CoA detection | inhibition, % at 12.5 µM; in the data active = inhibition above about 16%, passing the limit was not always enough
CDK5 p35 inh = inhibitors of human CDK5/p35 kinase, primary screen, biochemical, single concentration; inhibition, % at 10 µM; Recombinant CDK5/p35, ADP-Glo luminescence, 60 min; Cyclin-dependent kinase 5 (Homo sapiens) + Cyclin-dependent kinase 5 activator 1 (Homo …; AID 488839, 2010; 330,000 compounds, 0.01% hits;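 active = highest replicate inhibition of at least 50% and at least 75% of replicates reaching 50%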;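 note: plate controls were DMSO neutral control for no effect and GW8510 at 10 µM for full effect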
dFosB activator = activators of delta FosB homodimer, primary screen, biochemical, fluorescence polarization, TAMRA-CDK5 oligo, single point | purified delta FosB; percent of positive-control signal above neutral wells | activation, % at 25 µM | 340,000 compounds, 0.99% hits;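 active = mean activation above about 17%, with every replicate also reaching it, limit read from the data, passing the limit was not always enough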
Target sequence (P13346 whole entry, looked up): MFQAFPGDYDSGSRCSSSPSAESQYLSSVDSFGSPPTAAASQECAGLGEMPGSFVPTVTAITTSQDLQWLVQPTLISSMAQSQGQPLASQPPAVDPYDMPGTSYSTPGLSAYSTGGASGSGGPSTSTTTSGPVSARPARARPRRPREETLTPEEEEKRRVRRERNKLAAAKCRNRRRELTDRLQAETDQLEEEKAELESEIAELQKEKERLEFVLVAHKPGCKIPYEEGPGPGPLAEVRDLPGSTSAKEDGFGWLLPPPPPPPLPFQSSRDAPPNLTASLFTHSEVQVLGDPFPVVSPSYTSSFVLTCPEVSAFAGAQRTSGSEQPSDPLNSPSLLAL
SIRT5 block = SIRT5 desuccinylase inhibitors, primary screen, biochemical, fluorescence imaging, single point, set 5. Purified SirT5, succinyl-peptide AMC, trypsin-coupled fluorescence. inhibition, % at 15 µM. 330,000 compounds, 1.1% hits; in the data active = inhibition above about 15%
Target sequence (Q9NXA8 whole entry, looked up): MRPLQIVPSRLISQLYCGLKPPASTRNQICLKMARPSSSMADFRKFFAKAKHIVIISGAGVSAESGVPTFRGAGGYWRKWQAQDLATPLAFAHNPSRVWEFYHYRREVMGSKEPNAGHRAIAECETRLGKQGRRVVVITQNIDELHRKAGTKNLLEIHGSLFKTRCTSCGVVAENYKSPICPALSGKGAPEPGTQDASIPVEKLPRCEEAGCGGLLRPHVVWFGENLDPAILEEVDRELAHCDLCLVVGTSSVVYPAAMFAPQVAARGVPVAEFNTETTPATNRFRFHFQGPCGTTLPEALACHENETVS
PvdQ acylase = P. aeruginosa PvdQ acylase inhibitors, primary screen, biochemical, fluorescence, plate reader and imaging, single point | PvdQ acylase [Pseudomonas aeruginosa LESB58] | purified PvdQ acylase | inhibition, % at 10 µM | 340,000 compounds, 0.063% hits | AID 488965, 2010; in the data active = inhibition above about 30%, passing the limit was not always enough;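 note: 0% = vehicle neutral wells and 100% = reference inhibitor wells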
FGF22 binding = binders of human FGF22 protein, primary screen, FGF22 synaptogenesis inhibitor project, biophysical, thermal shift, single point; Fibroblast growth factor 22 (Homo sapiens), Q9HCT0; recombinant FGF22 thermal shift, SYPRO orange fluorescence; percent of sucrose octasulfate shift, DMSO zero; activity (Tm shift, normalised), % at 9.99 µM; 340,000 compounds, 1.5% hits; AID 651658, 2012;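 active = mean Tm shift, scaled 0 neutral to 100 positive control, at about 1.3% or above, every replicate too, limit read from the data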
The depositor's hits bear a star; nt = not tested or not shown. Most compounds without a hit are left out; they make up all but 2.8% or so of the library.

SMILES | PglD inh | CDK5 p35 inh | dFosB activator | SIRT5 block | PvdQ acylase | FGF22 binding
CCNC(=O)C[C@H]1CC[C@H]2[C@H](COc3ccc(NC(=O)c4cc(C)on4)cc3C(=O)N2C)O1 | 2 | nt | nt | 1 | nt | 0
COc1cccc(CNC(=O)C[C@H]2CC[C@@H]3[C@@H](COc4ccc(NC(=O)c5cccs5)cc4C(=O)N3C)O2)c1 | 3 | nt | nt | 25* | nt | 0
CC(=O)N(C)C[C@@H]1Oc2ncc(C#Cc3cccc(F)c3)cc2C(=O)N([C@H](C)CO)C[C@H]1C | 0 | nt | nt | 21* | nt | 0
COc1ccc(S(=O)(=O)N(C)C[C@@H]2Oc3cc(C#CC4CCCC4)ccc3S(=O)(=O)N([C@H](C)CO)C[C@H]2C)cc1 | -2 | nt | nt | 19* | nt | 0
Nc1ccc(Cc2ccc([N+](=O)[O-])cc2)cc1 | -5 | 1 | 8 | nt | 4 | 43*
CCOc1cccc2sc(N(CCN(CC)CC)C(=O)c3ccc(S(=O)(=O)N4CCCC4)cc3)nc12 | 2 | -1 | -8 | -3 | -17 | 0
Cc1ccc(S(=O)(=O)N2C(=O)[C@@H]3Cc4ccccc4CN3C2=O)cc1 | -3 | -3 | -1 | 17* | -8 | 0
CC(C)(C)NC(=O)CSc1nnc(NC(=O)c2ccccc2Cl)s1 | nt | 1 | 0 | -6 | 3 | 1
Cc1cccc(-n2c(N)cc(=O)[nH]c2=S)c1C | 3 | -1 | -3 | nt | -25 | nt
CC1CCC/C(=C\Nc2ccc(C(=O)O)c(O)c2)C1=O (configuration not stated) | nt | -4 | 0 | 29* | -17 | 0
Cc1ccsc1/C=N/NC(=S)NCc1ccccc1 | -3 | 1 | 11 | 2 | -16 | 0
C[C@H]1CN([C@@H](C)CO)C(=O)c2cc(C#CCC3CCCC3)cnc2O[C@H]1CN(C)C(=O)c1cnccn1 | -2 | nt | nt | 24* | nt | 0
Cc1cccc(/N=C/c2c(O)cc(C)oc2=O)n1 | 0 | -2 | -5 | 15* | 1 | nt
COc1ccc(NS(=O)(=O)c2cc([N+](=O)[O-])ccc2N/N=C/c2c(C)[nH]c3ccccc23)cc1 | -2 | -2 | -3 | -2 | -15 | 0
O=C(C1CCCC1)N1CC(=O)N2[C@H](CO)[C@@H](c3ccc(C#Cc4cccc(F)c4)cc3)[C@H]2C1 | nt | nt | nt | -1 | nt | nt
O=C(NCCc1ccccc1)c1n[nH]c(=O)c2ccccc12 | -4 | 2 | 4 | 6 | 2 | 43*
CC(C)N(Cc1cnn(C)c1)C(=O)c1ccc(OC2CCN(Cc3ccccn3)CC2)cc1 | 3 | -1 | -5 | 17* | -13 | 0
Cc1nnc(SCC(=O)NCc2ccc3c(c2)OCO3)n1C | nt | 0 | 1 | -7 | -2 | 43*
CC(=O)NCC(=O)OCC(=O)c1ccc(Br)cc1 | -2 | 1 | 5 | nt | -10 | nt
Cc1cc(C)n2c(SCC(O)=C(C#N)c3nc4ccccc4[nH]3)nnc2n1 | -1 | 1 | 1 | nt | 0 | 0
Cc1[nH]c2ccccc2c1/C=N/Nc1ccccc1[N+](=O)[O-] | nt | 3 | -2 | -1 | 21 | 1.9*
CCOc1cccc(C(=O)Nc2ccc(N3CCCC3)cc2)c1 | -5 | 0 | -2 | -1 | 3 | 0
CC(C)(C)c1[nH]nc2c1C(c1ccsc1)C(C#N)=C(N)O2 (configuration not stated) | nt | -1 | 4 | 2 | -21 | 43*
C[C@H](CO)N1C[C@H](C)[C@H](CN(C)Cc2ccc(Oc3ccccc3)cc2)Oc2ccc(NC(=O)Cc3ccccc3)cc2C1=O | -7 | nt | nt | 43* | nt | 0
C[C@H]1CN([C@@H](C)CO)C(=O)c2cc(Br)cnc2O[C@@H]1CN(C)C(=O)c1ccc(F)cc1 | 2 | nt | nt | -4 | nt | 0
SMILES | PglD inh | CDK5 p35 inh | dFosB activator | SIRT5 block | PvdQ acylase | FGF22 binding
Cc1ccc(Nc2n[nH]c(=S)s2)cc1F | nt | 5 | 9 | -3 | -4 | 46*
CN1C(=O)c2cc(NC(=O)C3CCCC3)ccc2OC[C@H]2O[C@H](CC(=O)NCC3CC3)CC[C@H]21 | -2 | nt | nt | 2 | nt | 0
CCS(=O)(=O)c1nc(S(=O)(=O)c2ccc(Cl)cc2)c(NCc2ccccn2)s1 | nt | 0 | -11 | -1 | -7 | 44*
COc1cccc(S(=O)(=O)N(C)C[C@H]2Oc3cc(C4=CCCCC4)ccc3S(=O)(=O)N([C@H](C)CO)C[C@@H]2C)c1 | 2 | nt | nt | 13 | nt | 0
C=CCc1cc(Cl)ccc1OCCCNCCO | nt | 0 | 1 | 1 | 4 | 44*
CCCCN(CCCC)Cc1ccc(C(=O)NNC(=O)Nc2ccc(Cl)cc2)o1 | 2 | 2 | -2 | -5 | 10 | 0
CN(CC(=O)Nc1ccc(F)c(Cl)c1)S(=O)(=O)c1ccc2c(c1)n(C)c(=O)c(=O)n2C | 1 | nt | 42* | -2 | -9 | 0
COc1ccccc1NC(=O)c1cccs1 | 1 | -1 | 1 | nt | 2 | nt
COC(=O)c1cn(C[C@H](Cc2ccccc2)NC(=O)c2ccccc2)nn1 | nt | nt | nt | -7 | nt | 0
COC(C(=O)NCc1ccc(C)cc1)c1ccccc1 (configuration not stated) | nt | 0 | -7 | 1 | -1 | 43*
COc1cccc(NC(=O)C(=O)NCCCn2ccnc2)c1 | nt | -1 | -3 | 0 | -1 | 43*
O=C(NC(=S)Nc1ccc(CN2CCOCC2)cc1)c1ccco1 | -2 | -2 | 0 | -2 | -5 | 0
CN1CCN(c2ccc(NC(=O)c3ccc(-c4ccc(Br)cc4)o3)cc2)CC1 | nt | 0 | 41* | -4 | 9 | 0
NC(N)=N/N=C/c1ccccc1Cl | -7 | 2 | -6 | 18* | 4 | 0
N#CC1=C(N)C(C#N)(C#N)[C@H](c2cccnc2)[C@H]2CN(C(=O)OCc3ccccc3)CC=C12 | -1 | 0 | -1 | 16* | 13 | 0
CCOc1ccc(NC(=S)N(CCc2ccncc2)C(C)C)cc1 | 6 | -2 | -3 | -1 | -10 | 0
CSCCC(NS(=O)(=O)c1ccccc1F)C(=O)NNC(=O)c1csc(N2CCOCC2)n1 (configuration not stated) | -6 | -1 | 1 | 17* | -4 | 0
OC[C@@H]1[C@@H](c2ccc(C#CC3(O)CCCC3)cc2)[C@H]2CN(Cc3cccnc3)CCCCN12 | 2 | nt | nt | -3 | nt | 0
